Compounds with a hit are over-represented: about 3.5% of the library has one in this group of screens.
GPR151 activ: activators of human GPR151; Q8TDV0; PathHunter beta-arrestin GPR151 cells, luminescence; activation, % at 11.2 µM; 650,000 tested, 1% active; AID 1508602; in the data active = activation above about 4.9%;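 also: 0% = median of compound wells and 100% = cells with positive control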
FBW7 act: human FBW7 E3 ligase activation, primary screen. AID 1259310. AlphaScreen FBW7–phospho-cyclin E peptide binding, activator screen. normalized activity (activation), % at 26.1 µM. Q969H0. 650,000 tested, 0.13% active; in the data active = normalized activity above about 1.9%;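 also: purified mutant Fbw7 with reduced substrate affinity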
TEAD-YAP inh: TEAD-YAP interaction inhibition; HEK-TIYL cells, TEAD-Gal4/YAP UAS-luciferase luminescence; inhibition, % at 9.12 µM; 640,000 tested, 1.4% active; AID 1259422; in the data active = inhibition above about 32%;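 also: 0% = median of test compound wells and 100% = reference inhibitor wells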
MITF inh: blocks human microphthalmia-associated transcription factor; 650,000 tested, 0.91% active; inhibition, % at 2.6 µM; AlphaScreen MITF homodimerization, bead proximity signal; in the data active = inhibition above about 50%;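 also: 0% = vehicle wells with protein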
GPR151 conf act: human GPR151 activation, confirmation screen; shares compounds with GPR151 activ; GPR151 PathHunter beta-arrestin cells, luminescence, 90 min; % of EA-reagent control over plate median; activation, % at 11.2 µM; 6,700 tested, under 10 active;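 active = mean percent activation across replicates above the confirmation screen cutoff of 4.91%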
GPR119 ag: counter-screen for GPR151 activators: effect on human GPR119 | shares compounds with GPR151 activ | GPR119 PathHunter beta-arrestin cells, luminescence, 90 min; 0 = compound-well median, 100 = enzyme-acceptor control | activation, % at 11.2 µM | 6,700 tested, 0.3% active | AID 1508611;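 active = mean percent activation in the counterscreen above 29.09%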;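 also: counterscreen on off-target GPR119 to flag nonselective hits from the GPR151 activator screen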
Target sequence (Q8TDV5 whole entry, looked up): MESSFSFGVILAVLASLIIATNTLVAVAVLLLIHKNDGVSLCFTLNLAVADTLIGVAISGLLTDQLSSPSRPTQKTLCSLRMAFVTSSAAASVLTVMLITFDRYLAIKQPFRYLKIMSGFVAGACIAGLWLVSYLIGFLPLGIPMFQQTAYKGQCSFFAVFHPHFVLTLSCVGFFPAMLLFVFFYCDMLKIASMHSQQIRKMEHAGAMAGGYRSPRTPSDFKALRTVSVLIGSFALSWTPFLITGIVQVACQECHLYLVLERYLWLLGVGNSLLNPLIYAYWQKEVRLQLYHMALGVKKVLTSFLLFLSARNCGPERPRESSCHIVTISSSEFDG
Starred values were filed as active, the others as inactive; nt = no result given.

SMILES | GPR151 activ | FBW7 act | TEAD-YAP inh | MITF inh | GPR151 conf act | GPR119 ag
CCOC(=O)C1=C(C)N=c2s/c(=C/c3cc(Br)c(O)c(OC)c3)c(=O)n2C1c1cc(OC)ccc1OC (centres undefined) | 0 | 0 | 1 | 3 | nt | nt
Cc1n[nH]c(C)c1CCC(=O)O | 4.9* | 0 | 0 | -1 | -1 | -3
CCCSc1nnc(CSc2ncccn2)n1-c1ccc(OC)cc1 | -1 | 0 | 7 | -8 | nt | nt
CCNc1nc(NCC)nc(N/N=C/c2ccc(OC)c(OCc3ccccc3)c2)n1 | -2 | 0 | 10 | 1 | nt | nt
COc1cc(-c2nc3ccc(C(=O)NCCc4ccccc4)cc3nc2-c2cc(OC)c(OC)c(OC)c2)cc(OC)c1OC | 0 | 0 | 8 | 10 | nt | nt
Cc1cccc(NC(=O)COc2cccc3c2CCN(Cc2cccnc2)C3=O)c1 | 0 | 0 | -13 | -4 | nt | nt
O=C1C2C(c3ccccc3)OC3(C(=O)c4ccccc4C3=O)C2C(=O)N1CCc1ccc(F)cc1 (centres undefined) | 7.5* | 0 | -2 | 0 | 0 | 9
CCCCNC(=O)NS(=O)(=O)c1ccc(NC(Nc2ccc(S(=O)(=O)NC(=O)NCCCC)cc2)c2ccc(OC)cc2)cc1 | -1 | 0 | 7 | 10 | nt | nt
CC(=O)Nc1ccc(NC(=S)NC(=O)COc2ccc(C)cc2)cc1 | 1 | 0 | -26 | -4 | nt | nt
CCN(CC)C(=O)C1CCCN(c2nc3ncnc(Nc4ccc(NC(C)=O)cc4)c3[nH]2)C1 (centres undefined) | 0 | 0 | 12 | 3 | nt | nt
O=C(COc1ccccc1C(=O)Nc1ccccc1)Nc1ccc2c(c1)OCO2 | 7.9* | 0 | 1 | -1 | 0 | -2
COc1ccc(CCN(C)C2CCCN(Cc3ccncc3)C2)cc1OC (centres undefined) | 9.1* | 0 | 3 | -14 | 0 | 4
O=C(c1ccco1)N(Cc1ccccc1F)C1CCS(=O)(=O)C1 (centres undefined) | 5.3* | 0 | -3 | -12 | -1 | -1
CC(=O)N1N=C(c2ccccc2)CC1c1cn(-c2ccccc2)nc1-c1ccc(C)cc1 (centres undefined) | 6.0* | 0 | -6 | 8 | 0 | -6
CCCCSC1=C(C#N)C(=O)NC(CCC)S1 (centres undefined) | 0 | 0 | -19 | -5 | nt | nt
O=C1CSC(c2cccc([N+](=O)[O-])c2)N1Cc1ccccc1 (centres undefined) | 10* | 0 | -10 | 15 | 1 | 5
COc1ccccc1N/C(N)=N/c1nc(C(F)(F)F)cc(=O)[nH]1 | 5.1* | 0 | 7 | -9 | -1 | -8
CN1CCN(Cc2ccc(NC(=O)NCc3cccc4ccccc34)cc2)CC1 | 7.0* | 0 | 6 | -11 | 1 | 0
O=C(N/N=C/c1ccncc1)c1cc2ccccc2cc1O | 5.0* | 0 | 3 | 10 | -2 | -13
COc1ccc(NC(=O)N(CCCO)Cc2cc3cccc(C)c3[nH]c2=O)cc1 | 0 | 0 | -3 | 4 | nt | nt
CCOc1cc(C=O)ccc1OC(=O)c1cc(C)cc([N+](=O)[O-])c1 | 1 | 0 | -3 | -14 | nt | nt
COc1ccc(S(=O)(=O)N2CCN(Cc3ccccc3C(F)(F)F)CC2)cc1 | -1 | 0 | 3 | -5 | nt | nt
COCCCNC(=O)c1ccc(CNC(=O)c2ccc3c(c2)OCO3)cc1 | 5.7* | 0 | 3 | 5 | -1 | -5
CC(C)=CCCC(C)CN1CCc2nnc(CNC(=O)c3ccccn3)n2CC1 (centres undefined) | 6.8* | 0 | 2 | 8 | 1 | 8
Cc1cc(NC(=O)c2ccccc2)sc1C | -8 | 0 | -37 | -5 | nt | nt
SMILES | GPR151 activ | FBW7 act | TEAD-YAP inh | MITF inh | GPR151 conf act | GPR119 ag
NC(=O)Cn1ccn(-c2cccc(Cl)c2)c(=O)c1=O | 8.1* | 0 | 1 | 2 | 0 | -8
CCCCCCCC(=O)NCCOC(=O)c1cc([N+](=O)[O-])cc([N+](=O)[O-])c1 | -1 | 0 | 4 | 0 | nt | nt
CN(C)c1ccc(-c2cnc3ccc(NCCc4ccccn4)nn23)cc1 | -1 | 0 | 29 | 31 | nt | nt
CC(C)(C)OC(=O)NC(COCc1ccccc1)C(=O)NCC(=O)OCc1ccccc1 (centres undefined) | 0 | 0 | -3 | -10 | nt | nt
COc1ccc(CC(=O)Nc2ccccc2C)cc1 | -1 | 1 | 4 | 7 | nt | nt
Cc1ccc(S(=O)(=O)Nc2c(C)cc(O)c(S(=O)(=O)c3ccc(C)cc3)c2C)cc1 | -1 | 0 | 3 | 4 | nt | nt
Cc1ccc(C(=O)COC(=O)C(C)N2C(=O)C3C4CCC(C4)C3C2=O)cc1 (centres undefined) | 5.4* | 0 | -16 | 36 | -1 | -13

High-throughput results deposited in PubChem by The Scripps Research Institute Molecular Screening Center.
